Measurements from PubChem BioAssay (EPA / NIEHS).
Records with an inconclusive call do not appear. Activity calls are given as the source filed them. How the source made its calls, unless noted: active means hit-call score of the fitted dose curve at least 0.9, where 1 is the maximum; inactive means score below 0.9.

What was measured:
[1] = CCTE_Shafer_MEA_dev_per_burst_spike_percent: CCTE's Neural Network Formation Assay for Percent of Spikes in a Burst, Shafer Lab (AID 2284032)
Summary of the method: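 Value is trapezoidal AUC over recordings on days 5, 7, 9 and 12 of the well-mean fraction of spikes falling in single-electrode bursts; rat cortical cultures exposed continuously from plating, treatment renewed DIV 5 and 9, fitted downward against DMSO.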

[2] = CCTE_Shafer_MEA_dev_per_burst_interspike_interval: CCTE's Neural Network Formation Assay for Burst Interspike Interval, Shafer Lab (AID 2284044)
Summary of the method: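 Spontaneous activity of maturing rat cortical networks is recorded on DIV 5, 7, 9 and 12 under chronic compound exposure beginning at plating. Endpoint: burst interspike interval well-mean, collapsed into trapezoidal AUC and fitted in the negative direction relative to DMSO.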

[3] = CCTE_Shafer_MEA_dev_burst_duration_mean: CCTE's Neural Network Formation Assay for Mean Burst Duration, Shafer Lab (AID 2284045)
Summary of the method: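 Rat cortical cultures, 1.5 x 10^5 cells/well with laminin drop; continuous dosing days 0–12, media plus treatment refreshed DIV 5, 9. AxIS adaptive spike detection; mean single-electrode burst duration, AUC over four recordings, negative direction vs DMSO.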

[4] = CCTE_Shafer_MEA_dev_interburst_interval_mean: CCTE's Neural Network Formation Assay for Mean Interburst Interval, Shafer Lab (AID 2284046);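 further: well-mean interburst interval of bursting electrodes as AUC over four recording days; curve fitted for decrease in interburst interval relative to DMSO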
Summary of the method: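 Rat cortical neurons, 1.5 x 10^5 cells/well, 48-well MEA; compound from day 0 through DIV 12, media and treatment renewed DIV 5/9. Recordings DIV 5, 7, 9, 12; well-mean interburst interval → trapezoidal AUC, loss direction vs DMSO.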

[5] = CCTE_Shafer_MEA_dev_inter_network_spike_interval_mean: CCTE's Neural Network Formation Assay for Mean Inter-network Spike Interval, Shafer Lab (AID 2284047)
Summary of the method: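 Primary rat cortical neurons on PEI-coated 48-well MEAs (16 electrodes/well) were exposed from plating day 0 to DIV 12, with dosing renewed at DIV 5 and 9. Recordings at DIV 5, 7, 9, 12 were collapsed by trapezoidal AUC, loss-of-signal fit vs DMSO.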

[6] = CCTE_Shafer_MEA_dev_network_spike_number: CCTE's Neural Network Formation Assay for Number of Network Spikes, Shafer Lab (AID 2284048);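 further: synchronized bursts across electrodes counted on days 5 7 9 12 and integrated as AUC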
Summary of the method: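 Rat cortical primary cultures on 48-well MEA (16 electrodes/well); continuous exposure DIV 0–12, full medium and treatment exchange DIV 5, 9. Readout: network spike count, AxIS adaptive detection, recordings DIV 5/7/9/12 collapsed to AUC; loss-of-signal fit, DMSO baseline.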

[7] = CCTE_Shafer_MEA_dev_network_spike_peak: CCTE's Neural Network Formation Assay for Mean Number of Electrodes in Network Spike, Shafer Lab (AID 2284049)
Summary of the method: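 Network-spike peak electrode count from recordings on days 5, 7, 9 and 12 was combined as trapezoidal area under the curve. Rat cortical cultures were treated continuously from plating, with compound renewed at each feed (DIV 5, 9); fits versus DMSO.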

[8] = CCTE_Shafer_MEA_dev_spike_duration_mean: CCTE's Neural Network Formation Assay for Mean Spike Duration, Shafer Lab (AID 2284051);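 further: mean network spike duration pooled as area under curve over DIV 5 to 12 recordings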
Summary of the method: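 Rat cortical primary cultures, 48-well MEA (16 electrodes/well); compound from plating, renewed DIV 5, 9. Network spike duration (AxIS adaptive detector) recorded DIV 5/7/9/12, combined as trapezoidal AUC; loss direction vs DMSO.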

[9] = CCTE_Shafer_MEA_dev_network_spike_duration_std: CCTE's Neural Network Formation Assay for Standard Deviation of Network Spike Duration, Shafer Lab (AID 2284052);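 further: area under curve of spike duration SD across recording days 5 to 12; hits are decreases in network spike duration SD versus DMSO vehicle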
Summary of the method: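 Rat cortical cultures, 1.5 x 10^5 cells/well, exposed continuously from plating to DIV 12 with media/compound renewal at DIV 5, 9. Spontaneous activity recorded DIV 5/7/9/12, AxIS adaptive spike detector; AUC across days; negative direction vs DMSO.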

[10] = CCTE_Shafer_MEA_dev_per_network_spike_spike_number_mean: CCTE's Neural Network Formation Assay for Mean Number of Spikes in a Network Spike, Shafer Lab (AID 2284053)
Summary of the method: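 Rat cortical primary cultures on 48-well MEA; compound from day 0, re-dosed with full media change DIV 5, 9. Recorded DIV 5, 7, 9, 12; spikes in 0.05 s window at network-spike peak ÷ total network spikes; AUC; loss vs DMSO.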

[11] = CCTE_Shafer_MEA_dev_per_network_spike_spike_percent: CCTE's Neural Network Formation Assay for Percent of Spikes in a Network Spike, Shafer Lab (AID 2284054)
Summary of the method: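 Read-out: percent of spikes falling in a 0.05 s window at network-spike peak, from spontaneous MEA recordings on days 5, 7, 9 and 12; trapezoidal AUC; loss of signal versus DMSO. Rat cortical cultures, compound present throughout.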

[12] = CCTE_Shafer_MEA_dev_AB: CCTE's Alamar Blue Assay for Cytotoxicity in the Neural Network Formation Assay, Shafer Lab (AID 2284083; active means hit-call score of the fitted dose curve at least 0.9, where 1 is the maximum;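 further: resazurin reduction fluorescence as viability of cultured neurons; twelve days of exposure from plating with re-dosing on DIV 5 and 9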)
Summary of the method: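 Rat cortical primary cultures, 1.5 x 10^5 cells/well on MEA; continuous compound exposure over 12 days of network development, re-dosed with full medium change DIV 5 and 9. Alamar Blue fluorescence; loss of signal = cytotoxicity vs DMSO baseline.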

[13] = CCTE_Shafer_MEA_dev_mutual_information_norm: CCTE's Neural Network Formation Assay for Mutual Information Normalization, Shafer Lab (AID 2284091)
Summary of the method: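 Neurons from rat cortex were seeded at 1.5 x 10^5 cells/well onto PEI-coated MEAs in a laminin drop, then exposed to compound from day 0 for twelve days. Network recordings on four days gave mutual information, summarised by AUC relative to DMSO.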

[14] = CCTE_Shafer_MEA_dev_correlation_coefficient_mean: CCTE's Neural Network Formation Assay for Mean Correlation Coefficient, Shafer Lab (AID 2284093)
Summary of the method: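 Rat cortical cultures, 1.5 x 10^5 cells/well, dosed from day 0 for 12 days. Spontaneous spikes recorded DIV 5/7/9/12; electrode-pair correlation coefficients averaged, AUC taken. Fit in loss direction vs DMSO.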

[15] = IUF_NPC1b_proliferation_BrdU_72hr: Leibniz Research Institute for Environmental Medicine (IUF) 72-hour Neural Progenitor Cell Bromodeoxyuridine (BrdU) Proliferation Assay (NPC1b) (AID 2284207)
Summary of the method: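 Luminescent BrdU ELISA measured DNA synthesis during the last 16 h of a 72 h exposure of primary human neural progenitor spheres grown with EGF and FGF. Signal was fitted relative to DMSO controls.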

[16] = IUF_NPC1a_proliferation_area_72hr: Leibniz Research Institute for Environmental Medicine (IUF) 72-hour Neural Progenitor Cell Proliferation Area Assay (NPC1a) (AID 2284208)
Summary of the method: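 Measured in 3D suspension: each well held one primary hNPC sphere grown with EGF and FGF at pH 7.2-7.6. Compound stayed on for 72 h, then area was imaged; spheres lacking growth factors defined reduced proliferation.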

[17] = IUF_NPC1_viability_72hr: Viability Assessment at 72 hours in the Leibniz Research Institute for Environmental Medicine (IUF) Neural Progenitor Cell Proliferation Assay (NPC1) (AID 2284209)
Summary of the method: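 Alamar blue fluorescence (RFU) after 72 h exposure, normalized to DMSO baseline. hNPC spheres from GW 16-19 fetal cortex, single sphere per well in growth-factor medium; no compound renewal.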

[18] = CCTE_Mundy_HCI_Cortical_Synap_Neur_Matur_NeuriteSpotCountPerNeuriteLength: CCTE's Synaptogenesis and Neurite Maturation Assay in rat cortical cells for Neurite Spot Count per Neurite Length, Mundy Lab (AID 2284210)
Summary of the method: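 Read-out: synaptophysin puncta counted along MAP2-stained neurites, normalised to neurite length, by automated high-content imaging. Rat cortical cells; AraC DIV 5; chemical dosing DIV 7; termination DIV 12. DMSO baseline.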

[19] = CCTE_Mundy_HCI_Cortical_Synap_Neur_Matur_BPCount: CCTE's Synaptogenesis and Neurite Maturation Assay in rat cortical cells for Branch Point Count, Mundy Lab (AID 2284211)
Summary of the method: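 In this multiplexed morphology assay, cortical cells from rat receive chemicals at DIV 7 and are fixed at DIV 12, then immunostained and imaged; branch points are counted, with DMSO as baseline.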

[20] = CCTE_Mundy_HCI_Cortical_NOG_NeuriteCount: CCTE's Neurite Outgrowth Assay in rat cortical cells for Neurite Count, Mundy Lab (AID 2284212);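 further: cells fixed about two days after chemical exposure began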
Summary of the method: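 Rat cortical primary cells; compound added 2 h post-plating, 1/10 dilution of working solution. Anti-betaIII-tubulin/AF488 ICC; ArrayScan neurite count vs DMSO.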

[21] = CCTE_Mundy_HCI_Cortical_NOG_NeuriteLength: CCTE's Neurite Outgrowth Assay in rat cortical cells for Neurite Length, Mundy Lab (AID 2284213)
Summary of the method: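 First, rat primary cortical cells were plated and, 2 h later, given test chemical as a 1/10 dilution. Finally, βIII-tubulin immunostaining enabled automated imaging of neurite length.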

[22] = CCTE_Mundy_HCI_Cortical_Synap_Neur_Matur_NeuriteLength: CCTE's Synaptogenesis and Neurite Maturation Assay in rat cortical cells for Neurite Length, Mundy Lab (AID 2284214)
Summary of the method: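 Read-out: high-content imaging of MAP2-labelled neurites, with synaptophysin and Hoechst co-stain, in rat cortical cultures fixed at DIV 12. Activity fitted in positive direction relative to DMSO baseline.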

[23] = CCTE_Mundy_HCI_Cortical_Synap_Neur_Matur_NeuriteSpotCountPerNeuron: CCTE's Synaptogenesis and Neurite Maturation Assay in rat cortical cells for Neurite Spot Count per Neuron Count, Mundy Lab (AID 2284215)
Summary of the method: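 Developing rat cortical neurons, with glia suppressed by AraC, are exposed to chemicals from DIV 7 to DIV 12. Automated fluorescence imaging of MAP2-labelled neurites and synaptophysin puncta yields a count per neuron, normalised against DMSO wells.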

[24] = CCTE_Mundy_HCI_Cortical_Synap_Neur_Matur_SynapseCount: CCTE's Synaptogenesis and Neurite Maturation Assay in rat cortical cells for Synapse Count, Mundy Lab (AID 2284218)
Summary of the method: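 Read-out: synapse number per neuron, automated high-content imaging of fixed cells immunostained for MAP2 and synaptophysin plus Hoechst nuclei. Rat primary cortical cultures, AraC at DIV 5, chemical dosing DIV 7–12. Positive-direction fit relative to DMSO.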

Measured: AC50

CC(=O)N[C@@H](CC(=O)O)C(=O)O
active: [15] 11.7 µM
inactive: all other assays above
